Activity calls are given as the source filed them.
Legend:
[1] = tested on: Human papillomavirus type 1a protein E7 (residues 44-93); test: HPV1a E7 fragment binders on microarrays, primary screen, biochemical, small-molecule microarray, residues 44-93, 635 nm fluorescence (AID 1108); conditions: small-molecule microarray binding, fluorescence 635 nm; higher = more signal;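 note: E7 fragment applied at 1 µg/mL in TBST for 1 h at 4 C; score combines spot fluorescence with its signal to noise ratio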
[2] = modulators of HCV replicon luciferase signal, primary screen, HCV replication inhibitor project, Huh7 cells, luciferase reporter (AID 1109); conditions: 48 h, higher = more signal;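 note: huh7 hepatoma cells harbouring a luciferase neomycin HCV replicon reporter; luciferase luminescence as measure of HCV replicon replication; test concentration not given here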
[3] = biological target: Left-right determination factor 2 (Homo sapiens) (UniProt O00292); test: LEFTY2 binders on small-molecule microarrays, primary screen, biochemical, small-molecule microarray, 635 nm fluorescence scan (AID 1110); conditions: LEFTY2 binding, higher = more signal
Chain of Left-right determination factor 2 (Homo sapiens) (O00292 whole entry, looked up): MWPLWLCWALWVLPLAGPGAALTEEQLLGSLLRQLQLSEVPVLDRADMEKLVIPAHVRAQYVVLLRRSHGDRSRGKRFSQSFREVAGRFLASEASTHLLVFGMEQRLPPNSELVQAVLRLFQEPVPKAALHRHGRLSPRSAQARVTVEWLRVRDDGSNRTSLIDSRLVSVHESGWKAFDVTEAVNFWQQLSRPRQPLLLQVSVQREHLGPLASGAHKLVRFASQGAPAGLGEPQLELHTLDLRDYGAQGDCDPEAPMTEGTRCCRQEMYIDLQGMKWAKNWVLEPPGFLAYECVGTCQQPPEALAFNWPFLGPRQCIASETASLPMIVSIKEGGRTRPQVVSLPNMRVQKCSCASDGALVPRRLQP

[4] = biological target: Calmodulin-1 (Homo sapiens) (UniProt P0DP23); test: CALM1 binders on microarrays, EGTA buffer, profiling panel, biochemical, small-molecule microarray, Cy5-labelled CALM1 (AID 1111); conditions: Cy5-CALM1 binding fluorescence, higher = more signal;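 note: labelled calmodulin applied in Tris saline Tween buffer holding calcium plus EGTA and DTT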
[5] = biological target: Calmodulin-1 (Homo sapiens) (UniProt P0DP23); test: calcium-bound CALM1 binders on microarrays, profiling panel, artefact control for SMM control-protein annotation, biochemical, small-molecule microarray, Cy5-labelled CALM1, plus calcium (AID 1112); conditions: Cy5-CALM1 binding fluorescence, higher = more signal;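 note: score merges spot fluorescence with signal to noise from triplicate slides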
[6] = small-molecule microarray binders of probe aWnt5a, primary screen, biochemical, biotinylated probe, 635/667 nm fluorescence (AID 1113); conditions: higher = more signal;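 note: score merges 667 nm fluorescence intensity with signal-to-noise per printed feature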
[7] = small-molecule microarray binders of probe aShh, primary screen, biochemical, biotinylated probe, 635/667 nm fluorescence (AID 1114); conditions: higher = more signal;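 note: probe is biotin-labelled aShh protein from a stem cell growth factor screen; measures binding of labelled protein to compounds printed on the slide; score merges feature fluorescence at 667 nm with signal-to-noise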
[8] = small-molecule microarray binders of probe aNog, primary screen, biochemical, biotinylated probe, 635/667 nm fluorescence (AID 1115); conditions: higher = more signal;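 note: probe is biotinylated aNog protein used at 0.15 µg/mL for 1 h at 4 C; z-score combines 667 nm fluorescence of each spot with its signal to noise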
[9] = biological target: Torsin-1A-interacting protein 1 (Homo sapiens) (UniProt Q5JTV8); test: LAP1 binders from COS7 cell lysate, primary screen, small-molecule microarray, 635/667 nm fluorescence (AID 1116); conditions: COS7-hLAP1 lysate binding, 635 nm fluorescence, higher = more signal
Chain of Torsin-1A-interacting protein 1 (Homo sapiens) (Q5JTV8 whole entry, looked up): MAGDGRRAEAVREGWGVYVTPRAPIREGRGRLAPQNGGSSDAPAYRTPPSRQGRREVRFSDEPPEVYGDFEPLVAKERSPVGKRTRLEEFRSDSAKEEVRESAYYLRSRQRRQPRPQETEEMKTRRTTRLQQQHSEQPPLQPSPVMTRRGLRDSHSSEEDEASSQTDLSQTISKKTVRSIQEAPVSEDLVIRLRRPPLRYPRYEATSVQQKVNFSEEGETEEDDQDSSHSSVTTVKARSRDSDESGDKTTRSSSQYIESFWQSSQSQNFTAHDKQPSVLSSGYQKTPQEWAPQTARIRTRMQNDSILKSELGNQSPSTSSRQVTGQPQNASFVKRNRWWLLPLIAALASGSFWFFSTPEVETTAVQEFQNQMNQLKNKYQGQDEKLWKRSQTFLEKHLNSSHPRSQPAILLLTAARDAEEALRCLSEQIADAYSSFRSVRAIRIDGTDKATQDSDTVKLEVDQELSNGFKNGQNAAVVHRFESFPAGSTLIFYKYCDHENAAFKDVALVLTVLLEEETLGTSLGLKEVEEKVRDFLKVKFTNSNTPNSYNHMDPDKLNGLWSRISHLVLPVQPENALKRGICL

[10] = biological target: Alpha-bungarotoxin (Bungarus multicinctus) (UniProt P60615); test: alpha-bungarotoxin binders on microarray, profiling panel, artefact control for SMM control protein annotation, biochemical, small-molecule microarray, Alexa647 label, 635/667 nm fluorescence (AID 1117); conditions: alpha-BTX-A647 binding fluorescence, higher = more signal
Chain of Alpha-bungarotoxin (Bungarus multicinctus) (P60615 whole entry, looked up): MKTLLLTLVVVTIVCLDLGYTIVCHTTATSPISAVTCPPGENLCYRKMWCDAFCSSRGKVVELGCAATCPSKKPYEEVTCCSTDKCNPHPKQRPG

Albumin (Bos taurus) = Albumin (Bos taurus) (UniProt P02769); test: bovine serum albumin binders on microarray, profiling panel, artefact control for SMM control protein annotation, biochemical, small-molecule microarray, Alexa647 label, 635/667 nm fluorescence (AID 1118); conditions: BSA-A647 binding, fluorescence 635 nm, higher = more signal;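 note: score merges 667 nm emission intensity and signal-to-noise per printed compound spot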
Chain of Albumin (Bos taurus) (P02769 whole entry, looked up): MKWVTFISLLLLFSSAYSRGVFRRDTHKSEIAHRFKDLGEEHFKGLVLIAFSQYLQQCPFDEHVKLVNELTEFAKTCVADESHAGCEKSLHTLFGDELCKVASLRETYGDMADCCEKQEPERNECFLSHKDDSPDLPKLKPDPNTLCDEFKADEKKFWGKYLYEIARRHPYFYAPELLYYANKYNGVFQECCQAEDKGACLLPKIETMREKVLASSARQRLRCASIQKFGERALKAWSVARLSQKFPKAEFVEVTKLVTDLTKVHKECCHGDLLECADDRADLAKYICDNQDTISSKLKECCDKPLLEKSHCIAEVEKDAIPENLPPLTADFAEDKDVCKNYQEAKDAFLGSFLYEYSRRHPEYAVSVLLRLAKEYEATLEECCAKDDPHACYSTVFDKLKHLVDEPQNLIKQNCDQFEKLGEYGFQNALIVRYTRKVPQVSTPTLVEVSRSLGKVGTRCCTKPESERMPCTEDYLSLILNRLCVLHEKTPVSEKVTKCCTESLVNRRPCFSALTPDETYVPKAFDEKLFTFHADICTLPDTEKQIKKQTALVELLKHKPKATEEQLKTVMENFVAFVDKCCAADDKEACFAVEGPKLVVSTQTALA

[11] = small-molecule microarray binders of probe aXIP, primary screen, biochemical, NeuroSMM set, 635/667 nm fluorescence (AID 1119); conditions: higher = more signal, called active from +8 up or from −8 down;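 note: probe is the protein aXip251-270 applied at 1 µg/mL to compound-printed slides; binding of probe to printed compounds measured as 667 nm fluorescence plus signal to noise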
[12] = small-molecule binders of probe aNOTCH3, primary screen, biochemical, small-molecule microarray, 635/667 nm fluorescence (AID 1120); conditions: higher = more signal;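 note: probe is a biotin-tagged antibody raised against NOTCH3 rather than NOTCH3 protein; score merges spot fluorescence near 667 nm with spot signal to noise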
[13] = small-molecule binders of probe aNOTCH2, primary screen, biochemical, small-molecule microarray, 635/667 nm fluorescence (AID 1121); conditions: higher = more signal;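 note: score merges feature fluorescence read at 667 nm with its signal to noise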
[14] = biological target: Carbonic anhydrase 2 (Homo sapiens) (UniProt P00918); test: CAII small-molecule binders, profiling panel, biochemical, small-molecule microarray, Alexa647-labelled CAII (AID 1122); conditions: CAII-A647 binding fluorescence, higher = more signal
[15] = COS7 lysate on small-molecule microarray, probe aHis, 635 nm (AID 1123); conditions: COS7 cell lysate, fluorescence, higher = more signal;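 note: z-score combines 667nm fluorescence intensity with signal-to-noise per printed compound spot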
[16] = compound binding in COS7 lysate, probe aLAP1, primary screen, cell lysate, small-molecule microarray (AID 1124); conditions: probe aLAP1, fluorescence, higher = more signal;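 note: lysate comes from COS7 cells expressing LAP1 and is applied at 0.3 µg/mL; score merges spot fluorescence near 667 nm with signal-to-noise over triplicate slides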
Sam68 (KHDRBS1) = test: Sam68 small-molecule binders, primary screen, biochemical, small-molecule microarray, 635 nm fluorescence (AID 1125); conditions: small-molecule microarray binding, higher = more signal;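 note: score merges 667 nm channel intensity with signal to noise over triplicate slides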
[17] = tested on: Chordin-like protein 2 (CHRDL2); test: CHRDL2 small-molecule binders, primary screen, biochemical, small-molecule microarray, 635 nm fluorescence (AID 1126); conditions: small-molecule microarray binding, fluorescence 635 nm; higher = more signal;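 note: printed compound slides probed with Chrdl2 protein at 4 µg/mL for 1 h at 4 C; score merges 667 nm emission intensity with signal to noise over three replicate slides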
[18] = biological target: Concanavalin-A (Canavalia ensiformis) (UniProt P02866); test: ConA small-molecule binders, primary screen, artefact control for SMM control protein annotation, biochemical, small-molecule microarray, Alexa647 label, 635 nm (AID 1127); conditions: ConA-A647 binding fluorescence, higher = more signal;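 note: z combines 667 nm emission intensity with signal-to-noise across three replicate slides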
Chain of Concanavalin-A (Canavalia ensiformis) (P02866 whole entry, looked up): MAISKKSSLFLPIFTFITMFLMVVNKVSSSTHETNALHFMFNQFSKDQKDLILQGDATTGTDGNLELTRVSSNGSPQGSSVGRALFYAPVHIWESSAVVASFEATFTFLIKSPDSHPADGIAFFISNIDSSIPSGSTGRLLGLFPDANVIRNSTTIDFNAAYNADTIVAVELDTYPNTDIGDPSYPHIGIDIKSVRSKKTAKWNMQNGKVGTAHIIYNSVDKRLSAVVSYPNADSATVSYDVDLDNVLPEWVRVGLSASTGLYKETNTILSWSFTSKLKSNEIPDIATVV

SMILES | composite z-score [1] | z-score [2] | composite z-score [3] | composite z-score [4] | composite z-score [5] | composite z-score [6] | composite z-score [7] | composite z-score [8] | composite z-score [9] | composite z-score [10] | composite z-score (Albumin (Bos taurus)) | composite Z-score [11] | composite z-score [12] | composite z-score [13] | composite z-score [14] | composite z-score [15] | composite z-score [16] | composite z-score (Sam68 (KHDRBS1)) | composite z-score [17] | composite z-score [18]
O=C1OCC=C[C@H]2OC34C=CCN(Cn5nnc6ccccc65)C(=O)[C@H]3N(CCCO)C(=O)[C@@H]4[C@@H]12 (stereo not given in full) | -0.408 | 0.424 | -0.573 | -0.0941 | 0.449 | -0.26 | 0.381 | 0.0517 | 0.529 | -1.11 | -0.877 | -0.309 (inactive) | -0.279 | -0.185 | 0.847 | -0.145 | -0.124 | -0.196 | -0.682 | -0.0288
COCCOC(=O)N1C(=O)[C@@]2(c3cc(C#CC4=CCCCC4)ccc31)[C@H](c1ccccc1OCCO)N1[C@H](c3ccccc3)[C@H](c3ccccc3)OC(=O)[C@H]1[C@@H]2C(=O)Nc1nc2ccccc2s1 | 1.33 | -2.23 | 0.526 | 1.36 | 0.13 | -0.0236 | 0.0253 | 0.904 | 0.666 | 1.48 | 0.526 | -0.243 (inactive) | 0.158 | -0.0047 | 0.236 | 1.06 | -0.375 | 1.32 | 0.454 | 1.15
C=CCOC(=O)[C@H]1[C@@H]2C(=O)O[C@@H](c3ccccc3)[C@@H](c3ccccc3)N2[C@@H](c2ccc(OCCOC(=O)[C@@H]3C[C@@H]4C(=O)N[C@@H](CCCCN(C)C)C(=O)N4[C@@H]3c3ccc(O)cc3)cc2)[C@]12C(=O)Nc1ccccc12 | -0.541 | -2.88 | 1.08 | -1.35 | -1.07 | -0.124 | -0.0709 | -0.106 | 1.17 | -0.23 | -0.568 | 0.685 (inactive) | 0.137 | 0.0002 | 0.297 | 2.58 | 0.949 | 1.31 | 1.44 | 1.14
C=CCC(OC(C)=O)[C@@H]1[C@@H](N(Cc2ccc(-c3cccc(C(F)(F)F)c3)o2)C(=O)c2ccc(C)cc2)c2cc(OCCCO)ccc2N1C(=O)c1ccc2ccccc2c1 (stereo not given in full) | -0.191 | -0.471 | -0.0584 | -0.287 | -0.208 | 0.0433 | -0.221 | -0.347 | -0.048 | -0.0213 | 0.149 | -0.0045 (inactive) | -0.0377 | -0.14 | 0.151 | 0.387 | -0.0397 | -0.285 | 0.287 | 0.0961
NC(=O)N1C(=O)C2C(C1=O)C1C=C(CCCO)C2C(c2cccs2)N1Cc1cccc(OC(F)(F)F)c1 (stereo not given) | 0.72 | -0.933 | -0.0132 | 0.155 | 0.632 | -0.0721 | 0.723 | -0.0132 | 1.06 | 0.797 | 0.729 | -0.182 (inactive) | -0.023 | -0.0534 | 0.583 | 0.789 | -0.0259 | 1.07 | -0.0665 | 0.434
NC(=O)NCC#Cc1ccc2c(c1)[C@]1(C(=O)N2)[C@H](C(=O)NC[C@H](O)c2ccccc2)[C@H]2C(=O)O[C@H](c3ccccc3)[C@H](c3ccccc3)N2[C@@H]1c1ccc(OCCO)cc1 | 1.25 | -1.22 | -0.461 | 0.616 | 0.541 | -0.143 | -0.0769 | -0.418 | 0.863 | 1.43 | -0.397 | 0.491 (inactive) | 0.233 | -0.0449 | 0.377 | 0.791 | 0.587 | 1.01 | -0.0806 | 0.798

— PubChem BioAssay
